Assay results reported in PubChem BioAssay (NCI).
Where “and” joins values, the source holds several entries; their conditions need not be identical. Equal values may be shown once. The panel holds about 83,000 compounds, 20% with a hit somewhere; the sample as a whole holds those more often.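 Note: values are percent growth. 100 is the growth of untreated cells, values between 100 and 0 indicate rising inhibition; between -100 and 0 indicates cell death.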 Calls of active or inactive are those of the source. Rule for the calls: active = growth percent below 10; inactive = the rest.

Assays:
Assay in all cases: NCI-60 one-dose screen, 48 h (100 = growth as untreated, 0 = no growth, -100 = all killed)
Conditions in all cases: 10 µM unless noted
SK-MEL-2 melanoma = system: SK-MEL-2 melanoma
EKVX NSCLC = system: EKVX NSCLC
SN12C renal = system: SN12C renal
UO-31 renal = system: UO-31 renal
TK-10 renal = system: TK-10 renal
ACHN renal = system: ACHN renal
CAKI-1 renal = system: CAKI-1 renal
A498 renal = system: A498 renal
CCRF-CEM leukemia = system: CCRF-CEM leukemia
MOLT-4 leukemia = system: MOLT-4 leukemia
SR leukemia = system: SR leukemia
RPMI-8226 leukemia = system: RPMI-8226 leukemia
OVCAR-8 ovarian = system: OVCAR-8 ovarian
OVCAR-5 ovarian = system: OVCAR-5 ovarian
OVCAR-4 ovarian = system: OVCAR-4 ovarian
SK-OV-3 ovarian = system: SK-OV-3 ovarian
IGROV1 ovarian = system: IGROV1 ovarian
OVCAR-3 ovarian = system: OVCAR-3 ovarian
HS 578T breast = system: HS 578T breast
NCI/ADR-RES ovarian = system: NCI/ADR-RES ovarian

Measured: growth

CCN(CC)CCCC(C)Nc1cnc(C(=O)Nc2cc(F)cc3cccnc23)cn1 (stereo not given)
2.84% (active) and 21.7% (inactive): SR leukemia
active: OVCAR-3 ovarian 5.41% and -79.1%
29.1% (inactive) and -91.5% (active): UO-31 renal
36.7% (inactive) and -38.3% (active): CAKI-1 renal
60.5% (inactive) and -43.9% (active): OVCAR-8 ovarian
41.7% (inactive) and -21.9% (active): IGROV1 ovarian
75.1% (inactive) and 2.28% (active): RPMI-8226 leukemia
12.2% (inactive) and -83.5% (active): OVCAR-4 ovarian
36.6% (inactive) and -2.97% (active): ACHN renal
inactive: SK-MEL-2 melanoma 96.7% and 50% | EKVX NSCLC 73.3% and 19.2% | A498 renal 63% | MOLT-4 leukemia 22% and 10.4% | SK-OV-3 ovarian 98.3% and 25.8% | HS 578T breast 69.3% and 13.7% | NCI/ADR-RES ovarian 66.8% and 11.6%
19.7% (inactive) and 3.49% (active): CCRF-CEM leukemia
63.7% (inactive) and -48.8% (active): TK-10 renal
77.1% (inactive) and -24.2% (active): OVCAR-5 ovarian
54.5% (inactive) and 1.53% (active): SN12C renal

COc1ccc2nc(Cl)cc(C)c2c1
inactive: SK-MEL-2 melanoma 99.6% | EKVX NSCLC 80.4% and 97.6% | SN12C renal 107% and 103% | UO-31 renal 84.9% and 107% | TK-10 renal 73.7% and 78.9% | ACHN renal 105% and 118% | CAKI-1 renal 85.6% | A498 renal 86% and 83.4% | CCRF-CEM leukemia 100% and 88.9% | MOLT-4 leukemia 100% and 76.5% | SR leukemia 88.2% and 82.3% | RPMI-8226 leukemia 95.6% and 109% | OVCAR-8 ovarian 101% and 47.4% | OVCAR-5 ovarian 93.7% and 93.4% | OVCAR-4 ovarian 99.2% and 91.8% | SK-OV-3 ovarian 107% and 124% | IGROV1 ovarian 108% and 132% | OVCAR-3 ovarian 119% | HS 578T breast 113% | NCI/ADR-RES ovarian 98.9% and 102%

CCCCCCCCCCCCOc1ccccc1C=O
inactive: SK-MEL-2 melanoma 112% | EKVX NSCLC 97% | SN12C renal 93.7% | UO-31 renal 65.1% | TK-10 renal 118% | ACHN renal 101% | CAKI-1 renal 84.9% | A498 renal 116% | CCRF-CEM leukemia 79.9% | MOLT-4 leukemia 78.3% | SR leukemia 84.9% | RPMI-8226 leukemia 96.4% | OVCAR-8 ovarian 94.6% | OVCAR-5 ovarian 101% | OVCAR-4 ovarian 86.5% | SK-OV-3 ovarian 95.7% | IGROV1 ovarian 112% | OVCAR-3 ovarian 108% | HS 578T breast 97% | NCI/ADR-RES ovarian 102%

CC1=NN(c2ccccc2)C(=O)C1C(=O)c1ccccc1 (stereo not given)
inactive: SK-MEL-2 melanoma 96.6% | EKVX NSCLC 95% | SN12C renal 108% | UO-31 renal 90.6% | TK-10 renal 107% | ACHN renal 99.4% | CAKI-1 renal 95.9% | A498 renal 92.4% | CCRF-CEM leukemia 88.4% | MOLT-4 leukemia 95.8% | SR leukemia 82.7% | RPMI-8226 leukemia 91.9% | OVCAR-8 ovarian 88.4% | OVCAR-5 ovarian 120% | OVCAR-4 ovarian 108% | SK-OV-3 ovarian 112% | IGROV1 ovarian 100% | OVCAR-3 ovarian 102% | HS 578T breast 127% | NCI/ADR-RES ovarian 101%

CN(C)CCCN1c2ccccc2Sc2ccc(Cl)cc21
inactive: SK-MEL-2 melanoma 77.6% and 107% and 112% | EKVX NSCLC 91.6% and 147% | SN12C renal 66.7% and 117% and 78.8% | UO-31 renal 54.4% and 89.3% and 50.3% | TK-10 renal 122% and 92.6% | ACHN renal 44.8% and 108% and 68.7% | CAKI-1 renal 75.1% and 257% and 52.5% | A498 renal 105% and 120% and 108% | CCRF-CEM leukemia 73.6% and 98.7% | MOLT-4 leukemia 69.7% and 102% and 83.3% | SR leukemia 67.9% and 105% and 62.2% | RPMI-8226 leukemia 71% and 97.9% and 103% | OVCAR-8 ovarian 85.6% and 93% and 94.2% | OVCAR-5 ovarian 90.8% and 113% and 95.6% | OVCAR-4 ovarian 83.3% and 113% and 85.9% | SK-OV-3 ovarian 24.1% and 76.5% | IGROV1 ovarian 69.7% and 63.4% | OVCAR-3 ovarian 84.2% and 112% and 83.4% | HS 578T breast 90.3% and 90.2% and 89.1% | NCI/ADR-RES ovarian 85% and 109% and 89.5%

Cc1cc(=O)[nH]c(O)c1C#N
inactive: SK-MEL-2 melanoma 108% | EKVX NSCLC 99.6% and 99.9% | SN12C renal 102% and 93.7% | UO-31 renal 87.3% and 105% | TK-10 renal 103% and 92.9% | ACHN renal 101% and 95.7% | CAKI-1 renal 90.3% and 60.5% | A498 renal 114% and 111% | CCRF-CEM leukemia 113% and 90.3% | MOLT-4 leukemia 106% and 101% | SR leukemia 94.8% and 122% | RPMI-8226 leukemia 119% and 332% | OVCAR-8 ovarian 105% and 101% | OVCAR-5 ovarian 93.7% and 90% | OVCAR-4 ovarian 99.8% and 104% | SK-OV-3 ovarian 105% and 96.2% | IGROV1 ovarian 100% | OVCAR-3 ovarian 112% | HS 578T breast 120% and 109% | NCI/ADR-RES ovarian 106% and 105%

NC(=S)NN=C1CCC(C2CCCCC2)CC1 (stereo not given)
inactive: SK-MEL-2 melanoma 96% and 90.2% | EKVX NSCLC 78.9% and 82.6% | SN12C renal 82.3% and 82.5% | UO-31 renal 69.3% and 45.9% | TK-10 renal 113% and 104% | ACHN renal 100% and 98.8% | CAKI-1 renal 81.9% and 96.2% | A498 renal 88.2% | CCRF-CEM leukemia 81.1% and 92% | MOLT-4 leukemia 81.4% and 73.3% | SR leukemia 125% | RPMI-8226 leukemia 67.1% and 74.9% | OVCAR-8 ovarian 100% and 98.8% | OVCAR-5 ovarian 110% and 93.3% | OVCAR-4 ovarian 33.8% | SK-OV-3 ovarian 100% and 101% | IGROV1 ovarian 98.2% and 89.4% | OVCAR-3 ovarian 83.9% and 85.7% | HS 578T breast 79.3% and 109% | NCI/ADR-RES ovarian 96.8% and 102%

CC(CN=Cc1ccccc1O)N=Cc1ccccc1O (stereo not given)
-6.87% (active) and 94% (inactive): RPMI-8226 leukemia
-14.8% (active) and 112% (inactive): IGROV1 ovarian
inactive: SK-MEL-2 melanoma 154% and 102% | EKVX NSCLC 102% and 111% | SN12C renal 90.4% and 98.7% | UO-31 renal 107% and 80.3% | TK-10 renal 110% and 106% | ACHN renal 103% and 93.8% | CAKI-1 renal 93.6% and 99.1% | A498 renal 121% and 105% | CCRF-CEM leukemia 92.3% and 96.2% | MOLT-4 leukemia 120% and 93.3% | SR leukemia 100% | OVCAR-8 ovarian 106% and 108% | OVCAR-5 ovarian 104% and 95.5% | OVCAR-4 ovarian 109% and 103% | SK-OV-3 ovarian 104% and 86.4% | OVCAR-3 ovarian 97.4% and 112% | HS 578T breast 90.7% | NCI/ADR-RES ovarian 105% and 101%

CN(C)CCCNC1=C(Cl)C(=O)c2ccccc2C1=O
67.1% (inactive) and -98.3% (active): SN12C renal
19.8% (inactive) and -44.6% (active): OVCAR-3 ovarian
87.6% (inactive) and -34.4% (active): SK-MEL-2 melanoma
68% (inactive) and -60.7% (active): OVCAR-8 ovarian
inactive: UO-31 renal 73.8% and 47.6% | TK-10 renal 120% and 116% | ACHN renal 92.7% and 92.5% | CAKI-1 renal 91.3% and 104% | A498 renal 103% and 85.4% | CCRF-CEM leukemia 80% and 81.3% | MOLT-4 leukemia 57% and 79.3% | RPMI-8226 leukemia 65% and 45.5% | OVCAR-5 ovarian 98.4% and 98.8% | SK-OV-3 ovarian 88.9% and 95.9% | NCI/ADR-RES ovarian 103% and 78.7%
30.2% (inactive) and -44.6% (active): EKVX NSCLC
active: SR leukemia -18.8% | IGROV1 ovarian -52.5% and -98.8% | HS 578T breast 9.81%
17.7% (inactive) and -100% (active): OVCAR-4 ovarian
